From the supplement of paper PMC9794691

Assays:
H1975 [1] = assay: area under confluence curve of compound monotherapy; compare to DMSO control AUC of the same experiment (AUC (confluence x time, arbitrary)); settings: 100 nM; DMSO control AUC in same experiment: 14522
In short: (§1)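 EGFR-mutant adenocarcinoma lines (RPMI 1640, 10% FBS, 37 °C, 5% CO2) were seeded at 20,000–30,000 cells/well in 48-well plates and next day given test compound alone at one dose (highest with <50% parental inhibition, or 1 uM), refreshed after PBS washes every 3–4 days, then drug-free from DTP stage (10–21 days). IncuCyte confluence was tracked until EGFR-inhibitor-only wells regrew. Area under the confluence curve came from Prism (median of triplicates where run), beside same-experiment vehicle AUC.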

HCC2279 [2] = assay: as above; settings: 100 nM; DMSO control AUC in same experiment: 29252
In short: as §1

HCC2935 [3] = assay: as above; settings: 100 nM; DMSO control AUC in same experiment: 13875
In short: as §1

HCC4006 [4] = assay: as above; settings: 100 nM; DMSO control AUC in same experiment: 16638
In short: as §1

HCC827 [5] = assay: as above; settings: 100 nM; DMSO control AUC in same experiment: 30859
In short: as §1

II-18 [6] = assay: as above; settings: 30 nM; DMSO control AUC in same experiment: 11408
In short: as §1

PC9 = assay: area under confluence curve of osimertinib + compound combination regimen (DTP regrowth); compare to osimertinib-only DTP control AUC of the same experiment (AUC (confluence x time, arbitrary))
In short: (§2)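 The area under the IncuCyte confluence–time curve, calculated in Prism and taken as the median of triplicates where available, is the value reported. It was measured in EGFR-mutant NSCLC lines that received the EGFR inhibitor either alone, followed by a test compound, or together with a fixed-dose test compound until the persister stage (10–21 days) and then drug-free medium. Medium was refreshed every 3–4 days until the inhibitor-only wells were confluent again.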

H1975 [7] = assay: as above
In short: as §2

HCC2279 [8] = assay: as above; settings: DMSO control AUC in same experiment: 14404
In short: as §2

HCC2935 [9] = assay: as above; settings: DMSO control AUC in same experiment: 19215
In short: as §2

HCC4006 [10] = assay: as above; settings: DMSO control AUC in same experiment: 18415
In short: as §2

HCC827 [11] = assay: as above; settings: DMSO control AUC in same experiment: 21320
In short: as §2

II-18 [12] = assay: as above; settings: DMSO control AUC in same experiment: 11834
In short: as §2

[13] = test compound dose 1000 nM, dosing schedule: sequential, osimertinib-only DTP control AUC in same experiment: 10968, DMSO control AUC in same experiment: 21594
[14] = test compound dose 1000 nM, dosing schedule: upfront, osimertinib-only DTP control AUC in same experiment: 17834, DMSO control AUC in same experiment: 21594

For `Cc1nc(Nc2ncc(C(=O)Nc3c(C)cccc3Cl)s2)cc(N2CCN(CCO)CC2)n1` [Dasatinib], which “area under confluence curve” value (H1975 [1]) is on record?
The value was 4980.

And the “area under confluence curve” value (HCC2279 [2])?
The value was 28300.

What about the “area under confluence curve” value (HCC2935 [3]) of the same compound?
Its value is 10400.

And the “area under confluence curve” value (HCC4006 [4])?
Its value is 11900.

And the “area under confluence curve” value (HCC827 [5])?
The value was 25600.

And the “area under confluence curve” value (II-18 [6])?
The value was 10100.

What does the source list for `Cc1cc2cc(C(=O)c3cnn(-c4cnc(Oc5c(F)cccc5F)cc4C)c3N)[nH]c2cc1NS(C)(=O)=O` + C=CC(=O)Nc1cc(Nc2nccc(-c3cn(C)c4ccccc34)n2)c(OC)cc1N(C)CCN(C)C [osimertinib]?
area under confluence curve (PC9; [13]): 7640; area under confluence curve (PC9; [14]): 9050

Which “area under confluence curve” value (PC9; test compound dose 100 nM, dosing schedule: sequential, osimertinib-only DTP control AUC in same experiment: 14258, DMSO control AUC in same experiment: 21913) does the source give for `Nc1ccc(/C=C/C(=O)NCc2cc3cc(-c4ccc(C(=O)N5CCC(F)(F)CC5)cc4)cc(-c4ccc(F)cc4)c3o2)cn1` + C=CC(=O)Nc1cc(Nc2nccc(-c3cn(C)c4ccccc34)n2)c(OC)cc1N(C)CCN(C)C [osimertinib] here?
Its value is 6800.

And the “area under confluence curve” value (PC9; test compound dose 100 nM, dosing schedule: upfront, osimertinib-only DTP control AUC in same experiment: 21499, DMSO control AUC in same experiment: 21913)?
Its value is 12200.

For `CN(C)CCCOc1ccc(-c2ccc3ncc4c(c3c2)n(C2CCOCC2)c(=O)n4C)cn1` + C=CC(=O)Nc1cc(Nc2nccc(-c3cn(C)c4ccccc34)n2)c(OC)cc1N(C)CCN(C)C [osimertinib], which “area under confluence curve” value (H1975 [7]; test compound dose 300 nM, dosing schedule: sequential, osimertinib-only DTP control AUC in same experiment: 19301, DMSO control AUC in same experiment: 26223) is on record?
Its value is 3330.

And the “area under confluence curve” value (H1975 [7]; test compound dose 300 nM, dosing schedule: upfront, osimertinib-only DTP control AUC in same experiment: 23997, DMSO control AUC in same experiment: 26223)?
Its value is 18100.

And the “area under confluence curve” value (HCC2279 [8]; test compound dose 300 nM, dosing schedule: sequential, osimertinib-only DTP control AUC in same experiment: 26096)?
The value was 24700.

And the “area under confluence curve” value (HCC2279 [8]; test compound dose 300 nM, dosing schedule: upfront, osimertinib-only DTP control AUC in same experiment: 33120)?
Its value is 33900.

And the “area under confluence curve” value (HCC2935 [9]; test compound dose 300 nM, dosing schedule: sequential, osimertinib-only DTP control AUC in same experiment: 22314)?
The value was 22300.

And the “area under confluence curve” value (HCC2935 [9]; test compound dose 300 nM, dosing schedule: upfront, osimertinib-only DTP control AUC in same experiment: 29846)?
The value was 30600.

And the “area under confluence curve” value (HCC4006 [10]; test compound dose 300 nM, dosing schedule: sequential, osimertinib-only DTP control AUC in same experiment: 12791)?
Its value is 12000.

And the “area under confluence curve” value (HCC4006 [10]; test compound dose 300 nM, dosing schedule: upfront, osimertinib-only DTP control AUC in same experiment: 17269)?
Its value is 16000.

And the “area under confluence curve” value (HCC827 [11]; test compound dose 300 nM, dosing schedule: sequential, osimertinib-only DTP control AUC in same experiment: 15330)?
Its value is 12300.

And the “area under confluence curve” value (HCC827 [11]; test compound dose 300 nM, dosing schedule: upfront, osimertinib-only DTP control AUC in same experiment: 20798)?
The value was 17400.

What about the “area under confluence curve” value (II-18 [12]; test compound dose 300 nM, dosing schedule: sequential, osimertinib-only DTP control AUC in same experiment: 8624) of the same compound?
Its value is 9720.

And the “area under confluence curve” value (II-18 [12]; test compound dose 300 nM, dosing schedule: upfront, osimertinib-only DTP control AUC in same experiment: 10856)?
The value was 10600.

What about the “area under confluence curve” value (PC9; test compound dose 300 nM, dosing schedule: sequential, osimertinib-only DTP control AUC in same experiment: 7760, DMSO control AUC in same experiment: 29563) of the same compound?
Its value is 4600.

And the “area under confluence curve” value (PC9; test compound dose 300 nM, dosing schedule: sequential, osimertinib-only DTP control AUC in same experiment: 15001, DMSO control AUC in same experiment: 22064)?
Its value is 14800.

What about the “area under confluence curve” value (PC9; test compound dose 300 nM, dosing schedule: sequential, osimertinib-only DTP control AUC in same experiment: 15044, DMSO control AUC in same experiment: 30604) of the same compound?
Its value is 3980.

What about the “area under confluence curve” value (PC9; test compound dose 300 nM, dosing schedule: upfront, osimertinib-only DTP control AUC in same experiment: 11798, DMSO control AUC in same experiment: 29563) of the same compound?
Its value is 5590.

What about the “area under confluence curve” value (PC9; test compound dose 300 nM, dosing schedule: upfront, osimertinib-only DTP control AUC in same experiment: 20672, DMSO control AUC in same experiment: 30604) of the same compound?
Its value is 5990.

What about the “area under confluence curve” value (PC9; test compound dose 300 nM, dosing schedule: upfront, osimertinib-only DTP control AUC in same experiment: 24924, DMSO control AUC in same experiment: 22064) of the same compound?
Its value is 22400.

Which “area under confluence curve” value (PC9; [13]) does the source give for `O=C([C@@H](Cc1cccc(C(F)(F)F)c1)NS(=O)(=O)c1cc(F)c2c(c1)CCNC2)N1CCCC1` + C=CC(=O)Nc1cc(Nc2nccc(-c3cn(C)c4ccccc34)n2)c(OC)cc1N(C)CCN(C)C [osimertinib] here?
The value was 10000.

What about the “area under confluence curve” value (PC9; [14]) of the same compound?
The value was 13600.

How did the “area under confluence curve” value (H1975 [7]; test compound dose 1000 nM, dosing schedule: sequential, osimertinib-only DTP control AUC in same experiment: 22968, DMSO control AUC in same experiment: 15857) turn out when `Cc1nc(N2CCC3(CC2)CO[C@@H](C)[C@H]3N)c(CO)nc1-c1cccc(Cl)c1Cl` + C=CC(=O)Nc1cc(Nc2nccc(-c3cn(C)c4ccccc34)n2)c(OC)cc1N(C)CCN(C)C [osimertinib] was run?
The value was 15500.

What about the “area under confluence curve” value (H1975 [7]; test compound dose 1000 nM, dosing schedule: upfront, osimertinib-only DTP control AUC in same experiment: 27164, DMSO control AUC in same experiment: 15857) of the same compound?
Its value is 17800.

And the “area under confluence curve” value (HCC2279 [8]; test compound dose 1000 nM, dosing schedule: sequential, osimertinib-only DTP control AUC in same experiment: 26096)?
Its value is 16900.

And the “area under confluence curve” value (HCC2279 [8]; test compound dose 1000 nM, dosing schedule: upfront, osimertinib-only DTP control AUC in same experiment: 33120)?
Its value is 21000.

What about the “area under confluence curve” value (HCC2935 [9]; test compound dose 1000 nM, dosing schedule: sequential, osimertinib-only DTP control AUC in same experiment: 22314) of the same compound?
Its value is 19500.

And the “area under confluence curve” value (HCC2935 [9]; test compound dose 1000 nM, dosing schedule: upfront, osimertinib-only DTP control AUC in same experiment: 29846)?
The value was 27200.

And the “area under confluence curve” value (HCC4006 [10]; test compound dose 1000 nM, dosing schedule: sequential, osimertinib-only DTP control AUC in same experiment: 12791)?
Its value is 9900.

What about the “area under confluence curve” value (HCC4006 [10]; test compound dose 1000 nM, dosing schedule: upfront, osimertinib-only DTP control AUC in same experiment: 17269) of the same compound?
The value was 14300.

What about the “area under confluence curve” value (HCC827 [11]; test compound dose 1000 nM, dosing schedule: sequential, osimertinib-only DTP control AUC in same experiment: 15330) of the same compound?
The value was 6150.

What about the “area under confluence curve” value (HCC827 [11]; test compound dose 1000 nM, dosing schedule: upfront, osimertinib-only DTP control AUC in same experiment: 20798) of the same compound?
Its value is 13400.

What about the “area under confluence curve” value (II-18 [12]; test compound dose 1000 nM, dosing schedule: sequential, osimertinib-only DTP control AUC in same experiment: 8624) of the same compound?
The value was 2640.

And the “area under confluence curve” value (II-18 [12]; test compound dose 1000 nM, dosing schedule: upfront, osimertinib-only DTP control AUC in same experiment: 10856)?
The value was 3200.
